In PubChem BioAssay (Tox21):
Records with an inconclusive call do not appear. Activity calls are given as the source filed them. Unless noted, calls come from the whole dose curve; as a rule, active = well fitted curve in the direction sought with a large enough effect in the repeat runs; inconclusive = weak or mixed curves; inactive = no such curve, though single readings can be large; an effect the other way counts as inactive or inconclusive.

What was measured:
[1] = A CellTox Green Cytotoxicity Assay to monitor cytotoxicity in HEK293 cells - 8 hour (AID 1224884); note: nearly all actives have a fitted effect of over 35% in size
Procedure, shortened: (§1)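 Each value comes from one timepoint of a single continuous run in which HEK293 cells with CellTox Green were exposed to compound for up to 40 h at 37 C, dye fluorescence rising with cell death.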

[2] = qHTS RealTime-Glo MT Cell Viability Assay in HepG2 cells - 16 hour (AID 1224885); note: nearly all actives have a fitted effect of over 50% in size
Procedure, shortened: (§2)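 HepG2 cells were seeded at 600 cells/well together with NanoLuc luciferase and a cell-permeant prosubstrate, preincubated 5 h at 37 C/5% CO2, then pin-dosed with compounds in DMSO. Nonlytic luminescence from viable cells was read at each time point.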

[3] = qHTS RealTime-Glo MT Cell Viability Assay in HEK293 cells - 24 hour (AID 1224886); note: nearly all actives have a fitted effect of over 50% in size; note: potency is the fitted concentration of half-maximal effect
Procedure, shortened: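 HEK293 cells were seeded at 600 cells/well together with NanoLuc luciferase and cell-permeant prosubstrate, preincubated 5 h at 37 C/5% CO2, then given compound in DMSO by pintool. Luminescence from viable-cell prosubstrate reduction was read repeatedly over 40 h.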

[4] = qHTS RealTime-Glo MT Cell Viability Assay in HEK293 cells - 8 hour (AID 1224887); note: nearly all actives have a fitted effect of over 50% in size; note: potency is the fitted concentration of half-maximal effect
Procedure, shortened: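 qHTS format; HEK293 cells with NanoLuc/prosubstrate reagent, 37 C/5% CO2 for 5 h pre-dosing; compounds 23 nL in DMSO; luminescence at each time point reflects viable cells.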

[5] = A CellTox Green Cytotoxicity Assay to monitor cytotoxicity in HEK293 cells - 16 hour (AID 1224888); note: nearly all actives have a fitted effect of over 35% in size
Procedure, shortened: as §1

[6] = qHTS RealTime-Glo MT Cell Viability Assay in HepG2 cells - 0 hour (AID 1224889); note: nearly all actives have a fitted effect of over 50% in size
Procedure, shortened: as §2

[7] = A CellTox Green Cytotoxicity Assay to monitor cytotoxicity in HepG2 cells - 8 hour (AID 1224890); note: nearly all actives have a fitted effect of over 45% in size
Procedure, shortened: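 Continuous culture of HepG2 cells with a membrane-impermeant DNA dye; rising fluorescence marks dead cells. Compound exposure lasted up to 40 h at 37 C, with reads every 8 h from 0 h.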

[8] = qHTS assay to identify small molecule antagonists of the estrogen receptor alpha (ER-alpha) signaling pathway using the BG1 cell line in the presence of 0.1 nM 17-beta-estradiol - cell viability counter screen (AID 1259241); note: nearly all actives have a fitted effect of over 40% in size
Procedure, shortened: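 Cytotoxicity counter-screen: live-cell protease activity measured by fluorescence (30 min reagent step) in the same wells. Cells were VM7Luc4E2 with endogenous ER-alpha and ERE-driven luciferase, treated 22 hr at 37C alongside 0.1 nM 17beta-estradiol final.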

[9] = qHTS assay to identify small molecule antagonists of the androgen receptor (AR) signaling pathway using the MDA cell line in the presence of 0.5 nM R1881 - cell viability counter screen (AID 1259242); note: nearly all actives have a fitted effect of over 45% in size
Procedure, shortened: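 Fluorescence from CellTiter-Fluor, which reports protease activity of live cells, was read 30 min after reagent addition to MDA-kb2 cells that had been incubated 16 hr with compound and 0.5 nM R1881.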

[10] = target: Estrogen receptor (Homo sapiens) (UniProt P03372); test: qHTS assay to identify small molecule antagonists of the estrogen receptor alpha (ER-alpha) signaling pathway using the BG1 cell line in the presence of 0.1 nM 17-beta-estradiol (AID 1259244); note: nearly all actives have a fitted effect of over 50% in size
Procedure, shortened: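 Quantitative high-throughput screen in VM7Luc4E2 cells: compound plus 0.1 nM E2 (final), 22 h, 37C, 5% CO2; ONE-Glo added, 30 min room temperature, luminescence measured.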

[11] = qHTS assay to identify small molecule HDAC inhibitors (AID 1259364); note: nearly all actives have a fitted effect of over 45% in size; note: potency is the fitted concentration of half-maximal effect
Procedure, shortened: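 Endogenous HDAC class I/II activity was measured in wild-type HCT-116 cells by HDAC-Glo luminescence after 2 h compound treatment.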

[12] = qHTS assay to identify small molecule HDAC inhibitors - cell viability counter screen (AID 1259365)
Procedure, shortened: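 CellTiter-Glo luminescence (30 min, room temperature) reported viability after a 2 h compound exposure at 37 C. Cells: wild-type HCT-116, 1,500 per well, seeded the night before.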

[13] = qHTS assay to identify small molecule agonists of the sonic hedgehog signaling (Shh) pathway - cell viability counter screen (AID 1259366); note: nearly all actives have a fitted effect of over 50% in size
Procedure, shortened: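 Cytotoxicity counter screen: CellTiter-Fluor reagent added after 23 h compound exposure, then 1 h at 37C and fluorescence read. Cells were 3T3 Gli1-Luc, seeded 2,000 per well and dosed 4 h post-plating.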

[14] = qHTS assay to identify small molecule antagonists of the sonic hedgehog signaling (Shh) pathway - cell viability counter screen (AID 1259367); note: nearly all actives have a fitted effect of over 55% in size
Procedure, shortened: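 Seed 3T3 Gli1-Luc cells at 2,000 per well; incubate 4 hr; add compound in DMSO, then conditioned medium; incubate at 37C with 5% CO2; add CellTiter-Fluor after 23 hr; read fluorescence 1 hr later.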

[15] = qHTS assay to identify small molecule agonists of the sonic hedgehog signaling (Shh) pathway (AID 1259368; calls by dose curve;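 note: NIH/3T3-derived 3T3Gli1-Luc cells carrying a stable Gli1-driven firefly luciferase reporter; series mostly up to about 92 µM; nearly all actives have a fitted effect of over 15% in size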)
Procedure, shortened: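 Luminescent signal was taken as a measure of Gli1-controlled luciferase expression in stably transfected NIH/3T3-derived cells that had been treated for 24 hr with compounds delivered in DMSO.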

[16] = qHTS assay to identify small molecule antagonists of the sonic hedgehog signaling (Shh) pathway (AID 1259369; calls by dose curve; note: nearly all actives have a fitted effect of over 45% in size)
Procedure, shortened: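 Screening used 3T3Gli1-Luc cells at 2,000 per well, compounds delivered in DMSO, and conditioned medium as agonist stimulus; plates incubated 24hr at 37 C and 5% CO2 before a 30min luciferase step.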

[17] = target: Estrogen receptor beta (Homo sapiens) (UniProt Q92731); test: qHTS assay to identify small molecule antagonists of the estrogen receptor beta (ER-beta) signaling pathway (AID 1259378; active = well fitted inhibition curve with a large enough effect in the signal ratio in the repeat runs, not every such curve was filed as active; the % refers to the signal ratio)
Procedure, shortened: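 ER-beta-UAS-bla HEK293T cells in 2% charcoal-stripped FBS medium treated with compound plus 1nM final 17-beta-estradiol for 16 hr at 37C. Beta-lactamase reporter read by FRET substrate fluorescence after 2 hours at room temperature.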

[18] = target: Androgen receptor (Homo sapiens) (UniProt P10275); test: qHTS assay to identify small molecule antagonists of the androgen receptor (AR) signaling pathway using the MDA cell line in the presence of 0.5 nM R1881 (AID 1259243); note: nearly all actives have a fitted effect of over 50% in size; note: potency is the fitted concentration of half-maximal effect
Procedure, shortened: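 Inhibition of R1881 (0.5 nM final) induced reporter signal was measured in human MDA-kb2 cells; note the MMTV promoter also responds to GR. Exposure lasted 16 hr at 37C.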

Measured: Potency

Estrogen receptor (Homo sapiens), sequence (P03372 whole entry, looked up): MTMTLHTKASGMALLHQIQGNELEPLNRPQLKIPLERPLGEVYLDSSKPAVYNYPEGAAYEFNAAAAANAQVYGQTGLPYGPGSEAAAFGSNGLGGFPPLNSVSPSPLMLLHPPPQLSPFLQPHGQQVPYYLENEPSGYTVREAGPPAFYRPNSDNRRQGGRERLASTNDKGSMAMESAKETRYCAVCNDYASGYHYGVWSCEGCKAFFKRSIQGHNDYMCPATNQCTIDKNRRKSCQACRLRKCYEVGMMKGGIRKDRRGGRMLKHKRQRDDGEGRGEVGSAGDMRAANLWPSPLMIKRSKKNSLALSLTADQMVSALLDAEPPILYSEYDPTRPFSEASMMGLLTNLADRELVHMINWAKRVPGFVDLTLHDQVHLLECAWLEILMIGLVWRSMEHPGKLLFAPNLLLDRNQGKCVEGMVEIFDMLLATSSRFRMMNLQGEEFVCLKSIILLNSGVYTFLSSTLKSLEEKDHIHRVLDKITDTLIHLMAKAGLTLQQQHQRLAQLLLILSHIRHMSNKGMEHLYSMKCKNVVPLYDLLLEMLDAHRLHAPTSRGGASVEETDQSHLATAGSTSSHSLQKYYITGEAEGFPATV
Estrogen receptor beta (Homo sapiens), sequence (Q92731 whole entry, looked up): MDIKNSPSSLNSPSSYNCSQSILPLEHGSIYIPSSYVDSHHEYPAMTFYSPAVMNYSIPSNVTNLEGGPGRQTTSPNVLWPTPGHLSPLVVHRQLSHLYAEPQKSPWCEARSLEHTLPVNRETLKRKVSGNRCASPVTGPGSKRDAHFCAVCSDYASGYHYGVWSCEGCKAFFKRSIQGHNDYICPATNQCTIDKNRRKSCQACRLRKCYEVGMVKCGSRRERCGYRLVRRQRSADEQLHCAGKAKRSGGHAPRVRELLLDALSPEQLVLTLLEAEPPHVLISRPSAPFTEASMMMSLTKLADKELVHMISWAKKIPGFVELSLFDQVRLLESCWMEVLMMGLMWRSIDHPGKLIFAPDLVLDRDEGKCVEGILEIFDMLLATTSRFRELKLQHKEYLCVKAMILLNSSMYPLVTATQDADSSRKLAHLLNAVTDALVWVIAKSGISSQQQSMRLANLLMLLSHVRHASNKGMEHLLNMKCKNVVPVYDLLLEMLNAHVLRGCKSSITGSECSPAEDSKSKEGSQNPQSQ
Androgen receptor (Homo sapiens), sequence (P10275 whole entry, looked up): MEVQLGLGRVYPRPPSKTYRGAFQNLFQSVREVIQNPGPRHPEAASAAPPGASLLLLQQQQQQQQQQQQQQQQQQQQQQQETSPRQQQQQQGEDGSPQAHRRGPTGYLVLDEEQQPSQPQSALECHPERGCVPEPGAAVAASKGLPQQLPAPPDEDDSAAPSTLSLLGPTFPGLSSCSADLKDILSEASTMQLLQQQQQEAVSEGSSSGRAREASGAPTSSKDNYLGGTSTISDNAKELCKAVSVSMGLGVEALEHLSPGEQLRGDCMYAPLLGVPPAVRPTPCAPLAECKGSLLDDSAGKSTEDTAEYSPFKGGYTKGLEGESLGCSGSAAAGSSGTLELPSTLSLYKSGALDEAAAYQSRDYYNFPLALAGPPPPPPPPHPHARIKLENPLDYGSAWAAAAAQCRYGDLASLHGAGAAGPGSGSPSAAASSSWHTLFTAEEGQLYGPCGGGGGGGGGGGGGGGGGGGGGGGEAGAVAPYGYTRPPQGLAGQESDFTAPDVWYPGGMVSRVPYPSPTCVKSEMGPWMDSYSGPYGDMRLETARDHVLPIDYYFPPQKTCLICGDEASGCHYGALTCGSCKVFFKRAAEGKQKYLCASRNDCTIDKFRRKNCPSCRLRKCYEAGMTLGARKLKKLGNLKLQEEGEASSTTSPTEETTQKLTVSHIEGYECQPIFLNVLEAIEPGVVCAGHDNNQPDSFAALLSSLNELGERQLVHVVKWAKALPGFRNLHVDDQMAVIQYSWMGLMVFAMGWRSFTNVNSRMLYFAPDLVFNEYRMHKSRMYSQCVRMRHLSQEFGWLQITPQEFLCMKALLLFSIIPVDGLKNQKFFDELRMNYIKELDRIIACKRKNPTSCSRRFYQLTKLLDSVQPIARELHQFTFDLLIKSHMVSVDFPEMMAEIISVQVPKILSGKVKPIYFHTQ

O=c1[nH]cccc1O
not listed: [18]
inactive: all other assays above

NC(=O)C1CO1 (configuration not stated)
inactive: all assays above

Cc1ccc(C=O)cc1
not listed: [18]
inactive: all other assays above

C=C(C)CCO
not listed: [16] | [17]
inactive: all other assays above

Cc1ccc2sc3cccc(C)c3c2c1
active: [18] 8.63 µM
inactive: all other assays above

c1ccc(-c2nc3ccccc3[nH]2)cc1
active: [3] 21.9 µM | [4] 21.9 µM | [11] 2.43 µM
not listed: [16] | [18]
inactive: all other assays above
